About 2,000 (36%) of roughly 5,500 compounds were called active. Inconclusive results (about 18%) are left out. This is one part of the list. A number with no mark means an inactive call. Rule as the data show it: active = normalized growth mostly below about 0.91 (no sharp cut-off); inconclusive = no clear call, values can overlap the other calls; inactive = mostly above about 0.92.
Experiment: chemical genetic growth profiling, strain panel (AID 1159580);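 also: tested at 20 µM; growth read once vehicle control cultures reached saturation at 30 °C; 1 = growth at the plate median or of vehicle wells; lower values mean less growth of the strain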
Conditions: growth OD

Compound: CCc1nc(N)nc(N)c1-c1ccc(Cl)cc1
- normalized growth (S. cerevisiae deletion strains, locus YJR075W, strain HOC1, hits give low values): 0.978
- normalized growth (S. cerevisiae deletion strains, locus YKL009W, strain mrt4, hits give low values): 1.01
- normalized growth (S. cerevisiae deletion strains, locus YKL068W, hits give low values): 1
- normalized growth (S. cerevisiae deletion strains, locus YKL085W, strain MDH1 (second series), hits give low values): 1
- normalized growth (S. cerevisiae deletion strains, locus YKL085W, strain MDH1, hits give low values): 1
- normalized growth (S. cerevisiae deletion strains, locus YKL160W, strain elf1, hits give low values): 0.948
- normalized growth (S. cerevisiae deletion strains, locus YKL190W, strain CNB1, hits give low values): 1.01
- normalized growth (S. cerevisiae deletion strains, locus YKR001C, strain vps1, hits give low values): 0.985
- normalized growth (S. cerevisiae deletion strains, locus YKR026C, strain gcn3, hits give low values): 1.2 [resistant] (active)
- normalized growth (S. cerevisiae deletion strains, locus YKR091W, strain srl3, hits give low values): 0.977
- normalized growth (S. cerevisiae deletion strains, locus YLL001W, strain dnm1, hits give low values): 0.942
- normalized growth (S. cerevisiae deletion strains, locus YLL026W, hits give low values): 0.992
- normalized growth (S. cerevisiae deletion strains, locus YLL041C, strain sdh2, hits give low values): 0.972
- normalized growth (S. cerevisiae deletion strains, locus YLR027C, strain aat2, hits give low values): 0.984
- normalized growth (S. cerevisiae deletion strains, locus YLR039C, strain RIC1, hits give low values): 1.09
- normalized growth (S. cerevisiae deletion strains, locus YLR058C, strain SHM2, hits give low values): 1.01
- normalized growth (S. cerevisiae deletion strains, locus YLR102C, strain apc9, hits give low values): 1
- normalized growth (S. cerevisiae deletion strains, locus YLR113W, strain HOG1, hits give low values): 1.04
- normalized growth (S. cerevisiae deletion strains, locus YLR221C, strain rsa3, hits give low values): 1
- normalized growth (S. cerevisiae deletion strains, locus YLR258W, strain gsy2, hits give low values): 0.98
- normalized growth (S. cerevisiae deletion strains, locus YLR262C, strain YPT6 (second series), hits give low values): 0.958
- normalized growth (S. cerevisiae deletion strains, locus YLR262C, strain YPT6, hits give low values): 1.15
- normalized growth (S. cerevisiae deletion strains, locus YLR268W, strain sec22, hits give low values): 0.968
- normalized growth (S. cerevisiae deletion strains, locus YLR320W, strain mms22, hits give low values): 0.99
- normalized growth (S. cerevisiae deletion strains, locus YLR330W, strain CHS5, hits give low values): 1.01
- normalized growth (S. cerevisiae deletion strains, locus YLR342W, strain FKS1 (second series), hits give low values): 0.952
- normalized growth (S. cerevisiae deletion strains, locus YLR342W, strain FKS1, hits give low values): 0.989
- normalized growth (S. cerevisiae deletion strains, locus YLR357W, strain rsc2, hits give low values): 0.96
- normalized growth (S. cerevisiae deletion strains, locus YLR370C, strain arc18, hits give low values): 0.972
- normalized growth (S. cerevisiae deletion strains, locus YLR371W, strain rom2, hits give low values): 1.01
- normalized growth (S. cerevisiae deletion strains, locus YLR384C, strain iki3, hits give low values): 0.964
- normalized growth (S. cerevisiae deletion strains, locus YLR418C, strain cdc73, hits give low values): 0.939
- normalized growth (S. cerevisiae deletion strains, locus YML016C, strain PPZ1, hits give low values): 0.999
- normalized growth (S. cerevisiae deletion strains, locus YML032C, strain rad52, hits give low values): 0.952
- normalized growth (S. cerevisiae deletion strains, locus YML120C, strain ndi1, hits give low values): 0.963
- normalized growth (S. cerevisiae deletion strains, locus YML124C, strain tub3, hits give low values): 1
- normalized growth (S. cerevisiae deletion strains, locus YMR058W, strain fet3, hits give low values): 0.988
- normalized growth (S. cerevisiae deletion strains, locus YMR078C, strain ctf18, hits give low values): 0.998
- normalized growth (S. cerevisiae deletion strains, locus YMR125W, strain sto1, hits give low values): 0.932
- normalized growth (S. cerevisiae deletion strains, locus YMR129W, hits give low values): 0.976
- normalized growth (S. cerevisiae deletion strains, locus YMR205C, strain PFK2, hits give low values): 0.956
- normalized growth (S. cerevisiae deletion strains, locus YMR223W, strain ubp8, hits give low values): 0.996
- normalized growth (S. cerevisiae deletion strains, locus YMR231W, strain pep5, hits give low values): 0.974
- normalized growth (S. cerevisiae deletion strains, locus YMR263W, strain SAP30, hits give low values): 1.01
- normalized growth (S. cerevisiae deletion strains, locus YMR307W, strain GAS1, hits give low values): 0.916
- normalized growth (S. cerevisiae deletion strains, locus YNL067W, strain RPL9B, hits give low values): 0.999
- normalized growth (S. cerevisiae deletion strains, locus YNL071W, strain lat1, hits give low values): 0.976
- normalized growth (S. cerevisiae deletion strains, locus YNL128W, strain TEP1, hits give low values): 1.02
- normalized growth (S. cerevisiae deletion strains, locus YNL153C, strain GIM3, hits give low values): 1.01
- normalized growth (S. cerevisiae deletion strains, locus YNL183C, strain NPR1, hits give low values): 0.998
- normalized growth (S. cerevisiae deletion strains, locus YNL209W, strain ssb2, hits give low values): 0.979
- normalized growth (S. cerevisiae deletion strains, locus YNL233W, strain BNI4, hits give low values): 0.991
- normalized growth (S. cerevisiae deletion strains, locus YNL248C, strain rpa49, hits give low values): 0.966
- normalized growth (S. cerevisiae deletion strains, locus YNL250W, strain rad50, hits give low values): 1
- normalized growth (S. cerevisiae deletion strains, locus YNL271C, strain bni1, hits give low values): 0.998
- normalized growth (S. cerevisiae deletion strains, locus YNL298W, strain CLA4, hits give low values): 1
- normalized growth (S. cerevisiae deletion strains, locus YNL307C, strain MCK1, hits give low values): 0.972
- normalized growth (S. cerevisiae deletion strains, locus YNL322C, strain KRE1 (second series), hits give low values): 0.975
- normalized growth (S. cerevisiae deletion strains, locus YNL322C, strain KRE1, hits give low values): 0.967
- normalized growth (S. cerevisiae deletion strains, locus YNR049C, strain mso1, hits give low values): 0.968
- normalized growth (S. cerevisiae deletion strains, locus YNR052C, strain pop2, hits give low values): 0.931
- normalized growth (S. cerevisiae deletion strains, locus YOL006C, strain TOP1, hits give low values): 1.03
- normalized growth (S. cerevisiae deletion strains, locus YOL012C, strain htz1): 0.833
- normalized growth (S. cerevisiae deletion strains, locus YOL147C, strain pex11, hits give low values): 0.995
- normalized growth (S. cerevisiae deletion strains, locus YOR001W, strain rrp6, hits give low values): 0.938
- normalized growth (S. cerevisiae deletion strains, locus YOR061W, strain CKA2, hits give low values): 1.01
- normalized growth (S. cerevisiae deletion strains, locus YOR069W, strain VPS5, hits give low values): 1
- normalized growth (S. cerevisiae deletion strains, locus YOR070C, strain gyp1, hits give low values): 0.998
- normalized growth (S. cerevisiae deletion strains, locus YOR080W, strain dia2, hits give low values): 0.951
- normalized growth (S. cerevisiae deletion strains, locus YOR083W, strain WHI5, hits give low values): 0.936
- normalized growth (S. cerevisiae deletion strains, locus YOR106W, strain vam3, hits give low values): 0.946
- normalized growth (S. cerevisiae deletion strains, locus YOR136W, strain idh2, hits give low values): 1.01
- normalized growth (S. cerevisiae deletion strains, locus YOR144C, strain elg1, hits give low values): 1.01
- normalized growth (S. cerevisiae deletion strains, locus YOR184W, strain ser1, hits give low values): 0.979
- normalized growth (S. cerevisiae deletion strains, locus YOR231W, strain MKK1, hits give low values): 1.02
- normalized growth (S. cerevisiae deletion strains, locus YOR265W, strain rbl2, hits give low values): 0.976
- normalized growth (S. cerevisiae deletion strains, locus YOR270C, strain vph1, hits give low values): 0.932
- normalized growth (S. cerevisiae deletion strains, locus YOR290C, strain snf2, hits give low values): 0.896
- normalized growth (S. cerevisiae deletion strains, locus YOR316C, strain cot1, hits give low values): 1
- normalized growth (S. cerevisiae deletion strains, locus YPL051W, strain arl3, hits give low values): 0.981
- normalized growth (S. cerevisiae deletion strains, locus YPL055C, strain LGE1, hits give low values): 1
- normalized growth (S. cerevisiae deletion strains, locus YPL078C, strain atp4, hits give low values): 0.959
- normalized growth (S. cerevisiae deletion strains, locus YPL106C, strain sse1, hits give low values): 0.956
- normalized growth (S. cerevisiae deletion strains, locus YPL240C, strain hsp82, hits give low values): 0.98
- normalized growth (S. cerevisiae deletion strains, locus YPL241C, strain CIN2, hits give low values): 1.01
- normalized growth (S. cerevisiae deletion strains, locus YPL256C, strain CLN2, hits give low values): 1.09
- normalized growth (S. cerevisiae deletion strains, locus YPR119W, strain clb2, hits give low values): 1
- normalized growth (S. cerevisiae deletion strains, locus YPR141C, strain kar3, hits give low values): 1
- normalized growth (S. cerevisiae deletion strains, locus YPR163C, strain tif3, hits give low values): 0.996
- normalized growth (S. cerevisiae deletion strains, locus YPR167C, strain met16, hits give low values): 1.01
- normalized growth (S. cerevisiae deletion strains, strain wtn01, hits give low values): 0.975
- normalized growth (S. cerevisiae strains, strain wild type, hits give low values): 1

Reference: PubChem BioAssay AID1159580 (chemical genetic matrix, 2015)
